# Source: PubChem (several laboratories)
# DAX1 inh = DAX1 (NR0B1) inhibitors on StAR promoter, primary screen, cell-based, luminescence, SF-1 (NR5A1), full-length DAX-1; HEK293T StAR-luciferase reporter, SF-1/DAX-1 repression relief; inhibition, % at 6.8 µM; 370,000 compounds, 1.1% hits; AID 652010, 2013;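 active means inhibition above the mean over all tested compounds plus 3 SD, cut at about 3.6% in these data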;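 further: 0% = DAX-1 cells with DMSO and 100% = cells lacking DAX-1 with DMSO; higher inhibition means more luminescence from relief of DAX-1 repression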
# esBAF inh = Bmi1 luciferase reporter increase in mESCs, primary screen, esBAF inhibitor project, mouse ES cells, Bmi1 luciferase knock-in, single point; 24 h; 100% = twice the neutral-well signal; reporter increase, % at 12.5 µM; 350,000 compounds, 2% hits; AID 602393, 2012; in the data active means activation above about 40%; inconclusive means no clear call, values can overlap the other calls;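 further: 0% = median of the plate's neutral control wells and 100% = double that signal; a rise in the Bmi1 reporter signal indicates esBAF inhibition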
# ssDAF-12 act = S. stercoralis DAF-12 nuclear receptor activators, primary screen, cell-based, luminescence, HEK293, GRIP1 co-expression, lit1-tk-luc | HEK293 ssDAF-12/GRIP1 lit1-tk-luc reporter; % of 3 µM dafachronic acid response | activation, % at 6.8 µM | 370,000 compounds, 1% hits | AID 652126, 2013;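 active means activation above the mean over all tested compounds plus 3 SD, cut at about 0.9% in these data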;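 further: 0% = DMSO-only wells and 100% = 3 µM delta7-dafachronic acid wells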
# Wnt bcat act = Wnt/beta-catenin pathway activators, primary screen, cell-based, plate reader, single point; Wnt/beta-catenin reporter cell assay, activator; activation, % at 9.35 µM; 300,000 compounds, 1.2% hits; in the data active means activation above about 30%, passing the limit was not always enough; inconclusive means no clear call, values can overlap the other calls;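 further: 0% = neutral control wells and 100% = positive control wells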
# hgDAF12 agonist = H. glycines DAF-12 receptor agonists, primary screen, cell-based, luminescence, HEK293, GAL4 fusion, UAS-luciferase; Nuclear hormone receptor DAF-12 (Heterodera glycines), GAL4 fusion; 370,000 compounds, 1.8% hits; HEK293 GAL4-hgDAF12 UAS-luciferase reporter, agonist luminescence; normalized to butyrate control; activation, % at 6.8 µM;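 active means activation above a cutoff set at the mean of all screened compounds plus 3 SD, cut at about 10% in these data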;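 further: 0% = DMSO wells and 100% = sodium butyrate wells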
# hcDAF-12 act = H. contortus DAF-12 nuclear receptor activators, primary screen, cell-based, luminescence, HEK293, lit1-tk-luc reporter; HEK293 hcDAF-12 lit1-tk-luc reporter; 0% DMSO, 100% Δ7-dafachronic acid; activation, % at 6.8 µM; 370,000 compounds, 1.4% hits; AID 652067, 2013;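 active means activation above the mean of all tested compounds plus 3 SD, cut at about 5.5% in these data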;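 further: 100% = response to 3 µM Δ7-dafachronic acid high control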
# An asterisk follows results filed as active; u = inconclusive; x = no result given. An excerpt weighted towards active compounds, which were near 4.2% of everything screened.
SMILES,DAX1 inh,esBAF inh,ssDAF-12 act,Wnt bcat act,hgDAF12 agonist,hcDAF-12 act
O=C(OCc1ccccc1)N1CCC2CC1c1ccc(/C=C/CCCCl)cc12 (stereo unspecified),0,59*,-1,1,2,3
CCON1C(=O)C(C)(C)N(OCC)C(=O)C1(C)C,0,x,-1,43*,0,-3
C(=NOCCc1ccccc1)c1cccnc1,1,51*,-1,0,9,3
COc1ccccc1S(=O)(=O)N(C)C[C@@H]1OCc2ccccc2-c2c(n(C)c3ccccc23)C(=O)N([C@@H](C)CO)C[C@@H]1C,x,1,x,x,x,x
CCCNC(=O)Nc1ccc2c(c1)C(=O)N(C)C[C@H](OC)[C@@H](C)CN(Cc1ccncc1)[C@@H](C)CO2,x,-3,x,x,x,x
N/C(=N\OC(=O)c1ccccc1)c1cccnc1,2,56*,0,51*,8,1
CCCSc1nc2c(cnn2-c2ccccc2)c(=O)n1N,1,0,-1,41*,13*,5.8*
Cc1ccc(NC(=O)c2cc(-c3cccs3)on2)cc1,0,31,-1,56*,4,-2
CCCCOc1ccc(-c2[nH]ncc2C=O)cc1,1,x,0,u,13*,4
O=C(CC(F)(F)F)N1C[C@H]2[C@@H](c3ccccc31)[C@H](CO)N2C(=O)C1CCCC1,x,6,x,x,x,x
COc1ccc(-c2c(C)c3ccc(OCC(C)=O)cc3oc2=O)cc1,x,68*,x,27,x,x
COc1ccc(/C=C/C(=O)NC(=S)Nc2ccccn2)cc1,2,48*,0,12,9,5
CCn1nc(C(=O)OCC(=O)Nc2nc(-c3ccc(OC)cc3)cs2)c2ccccc2c1=O,1,57*,0,x,11*,2
N/C(=N\OC(=O)/C=C/c1ccccc1)c1ccncc1,1,45*,-1,11,7,1
O=C(Nc1nnc(-c2ccc(Cl)cc2)o1)C1CCCCC1,0,-7,-1,-1,10,-1
O=C(NCCCn1ccnc1)c1cc2ccccc2oc1=O,1,x,-1,x,0,2
CN1[C@@H]2c3ccc(-c4ccccc4)c(=O)n3C[C@H]1[C@H](CO)[C@H]2C(=O)N1CCC(Cc2ccccc2)CC1,x,-1,x,x,x,x
COc1ccc(NC(=O)Nc2ccc3c(c2)C(=O)N([C@@H](C)CO)C[C@H](C)[C@H](CN(C)S(=O)(=O)c2ccc(C)cc2)OCCCC[C@H](C)O3)cc1,x,-3,x,x,x,x
CCOc1ccc(C(=O)NC(Cc2ccccc2)C(=O)OC)cc1 (stereo unspecified),2,74*,-1,x,8,1
COc1ccc(S(=O)(=O)N2C[C@H](O)COC[C@H]3O[C@H](CC(=O)NCc4ccc(Cl)c(Cl)c4)CC[C@@H]32)cc1,x,1,x,x,x,x
O=C(CCn1cnc2ccccc21)N/N=C/c1ccccc1O,0,52*,-1,10,-2,-1
CC(C)C[C@H]1CNC(=O)C(=O)N1CC1CCN(CC2CCC(C(C)(C)C)CC2)CC1 (stereo partly specified),4.1*,-5,-1,-1,2,0
Cc1cccc(NC(=O)NCc2ccc3c(c2)OCO3)c1,4.4*,27,-1,13,8,-1
COc1ccc(-c2cc3ccc(OCC(N)=O)cc3oc2=O)cc1OC,0,3,-1,7,2,2
COCCNC(=O)C[C@H]1CC[C@@H]2[C@H](COc3ccc(NC(=O)C4CCCC4)cc3C(=O)N2C)O1,x,-1,x,x,x,x
SMILES,DAX1 inh,esBAF inh,ssDAF-12 act,Wnt bcat act,hgDAF12 agonist,hcDAF-12 act
O=C([C@H]1[C@H](CO)[C@H]2Cn3c(cccc3=O)[C@H]2N1C(=O)CC1CC1)N1CCCCC1,x,-2,x,x,x,x
CCN(CC)c1ncnc2c1cnn2Cc1ccc(C)cc1,-1,8,-1,0,0,-2
O=C1N/C(=N/O)S/C1=C/c1cccc([N+](=O)[O-])c1,0,7,-1,52*,3,1
COc1ccc(-c2cn(-c3ccccc3)c(=S)[nH]2)cc1OC,1,44*,0,5,6,2
C[C@H]1CCC/C=C/[C@@H]2C[C@H](O)C[C@H]2[C@H](O)[C@H](S(=O)c2ccc(O)cc2)CC(=O)O1 (stereo partly specified),6.3*,x,-2,-24,-8,-2
O=C(C[C@H]1C[C@H]2c3cc(NC(=O)NC4CCCC4)ccc3O[C@H]2[C@@H](CO)O1)NCCN1CCCCC1,x,5,x,x,x,x
O=C(Nc1cccc(O)c1)c1cccc(S(=O)(=O)N2CCCCCC2)c1,-1,53*,-1,7,2,-1
O=C(C[C@@H]1CC[C@@H](NC(=O)C2CC2)[C@H](CO)O1)Nc1nccs1,x,-3,x,x,x,x
O=C(NCCCCc1ccccc1)c1cccc(NC(=O)c2ccccc2)c1,0,3,-2,-5,-1,-1
COc1cccc(OC)c1C(=O)NC(=S)NNC(=O)[C@H]1C[C@@H]1c1ccccc1,0,-1,1.7*,1,3,-1
O=C(CSCC(=O)N1CCCCC1)OCC(=O)c1c[nH]c2ccccc12,0,-8,1.3*,-1,1,3
c1ccc(-n2ncc3c(N4CCC5(CC4)OCCO5)ncnc32)cc1,0,55*,0,x,6,1
C[C@H](CO)N1C[C@H](C)[C@@H](CN(C)C(=O)C2CCCCC2)Oc2ncc(/C=C/c3ccccc3)cc2C1=O,x,-1,x,x,x,x
COc1cc(C(=O)OCC(=O)c2c[nH]c3ccccc23)ccc1OCC(=O)N1CCOCC1,0,9,0,0,-2,0
O=C(O)CC(C(=O)O)n1nc(-c2ccccc2)cc1-c1ccccc1 (stereo unspecified),1,58*,0,x,5,5.8*
CC(=O)c1c(C)[nH]c(C(=O)COC(=O)Cc2ccccc2F)c1C,0,56*,-1,26,2,1
COc1ccc(-c2noc(-c3ccoc3C)n2)cc1OC,2,x,0,12,3,2
CSc1ccccc1OCc1cc(C(=O)N(C)Cc2ccc(C)o2)no1,2,75*,-1,18,6,2
COc1ccc(C)cc1Nc1nc(N)c2ccccc2n1,0,13,-1,-1,3,0
COc1ccc(NC(=O)N(C)C[C@@H]2Oc3ccc(NC(=O)CCCCCC(=O)Nc4ccccc4N)cc3CC(=O)N([C@H](C)CO)C[C@H]2C)cc1,x,7,x,x,x,x
CCC(=O)N1C[C@@H](C)[C@H](OC)CN(C)C(=O)c2cc(NC(=O)C3CCCCC3)ccc2OC[C@@H]1C,x,4,x,x,x,x
COc1cc(NC(=O)c2ccc3c(c2)OCO3)ccc1NC(=O)C(C)C,1,52*,-1,1,-2,0
O=C(Nc1ccc(N2CCCCC2)c(Cl)c1)c1ccc2c(c1)OCCO2,-1,52*,-2,14,0,1
Cc1ccc(S(=O)(=O)Nc2ccc3c(c2)CC(=O)N([C@@H](C)CO)C[C@@H](C)[C@H](CN(C)S(=O)(=O)c2cccs2)O3)cc1,x,10,x,x,x,x
